Test systems include NCI-H23 lung; NCI-H226 lung; NCI-H322M lung; HOP-62 NSCLC; NCI-H460 lung; NCI-H522 lung; 786-0 renal; COLO 205 colon; A549/ATCC NSCLC.
Experiment in all cases: NCI-60 one-dose screen, 48 h (100 = growth as untreated, 0 = no growth, -100 = all killed)
Settings in all cases: 10 µM

This is part of a sample that, as a whole, favours compounds with a hit. Of some 83,000 tested, about 20% had one in any assay.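 Cells were grown in 96-well plates and exposed to the test compound at a single concentration for 48 hours; results are reported as percent growth, with values below 10 considered active.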 Values without a mark were called inactive. The source made the active and inactive calls.

As to `O=C1C=CC2=C3c4cc(O)c(O)cc4CC3(O)COC2=C1O` (stereo not given), the growth in the test on NCI-H23 lung was 117%; with NCI-H226 lung, 95.1%; with NCI-H322M lung, 107%; with HOP-62 NSCLC, 100%; with NCI-H460 lung, 89.8%; in the test with NCI-H522 lung, 84.5%. Besides, the growth in the test with 786-0 renal is 92.1%; in the test with COLO 205 colon, 98.6%.
For `CCC/C=C(\C)C(C)(C#N)C(=O)OCC` (stereo not given), the growth with NCI-H23 lung was 116%; in the test with NCI-H226 lung it was 101%; in the test with NCI-H322M lung it was 111%; with HOP-62 NSCLC, 99.1%; in the test on NCI-H460 lung it was 108%; with A549/ATCC NSCLC, 95.7%. Besides, the growth in the test with 786-0 renal and in the test with COLO 205 colon was 110% each time.
Take `CCC/C=C(/C(C)=O)C(=O)OCC`: the growth with NCI-H23 lung was 107%; with NCI-H226 lung, 95.7%; in the test with NCI-H322M lung, 110%; with HOP-62 NSCLC, 108%; with NCI-H460 lung, 114%; in the test with NCI-H522 lung it was 111%. The growth was 90.8% in the test on A549/ATCC NSCLC, 113% with 786-0 renal and 113% in the test on COLO 205 colon.
Take `O=C1OC[C@H]2[C@H](c3ccc(O)c(O)c3)c3cc(O)c(O)cc3C[C@H]12`: the growth with NCI-H23 lung was 13.4%; in the test with NCI-H226 lung, 116%; in the test on NCI-H322M lung, 130%; in the test on HOP-62 NSCLC, 130%; with NCI-H460 lung, 122%; with NCI-H522 lung it was 19.4%. The growth was 110% in the test with 786-0 renal and 108% in the test with COLO 205 colon.
Take `O=C1C=C(O)C(=O)C=C1O`: the growth in the test on NCI-H23 lung is 94.8%; in the test on NCI-H226 lung, 114%; in the test with NCI-H322M lung, 112%; in the test on HOP-62 NSCLC it was 97.9%; in the test with NCI-H460 lung, 107%; in the test with A549/ATCC NSCLC, 112%. Also, the figures for the growth in the test with 786-0 renal and with COLO 205 colon were 107% and 94.1%, respectively.
Regarding `c1ccc(CN2COc3c(ccc4c3OCN(Cc3ccccc3)C4)C2)cc1`, the growth is 29.9% with NCI-H23 lung; -9.91% (active) in the test with NCI-H226 lung; 32.9% in the test on NCI-H322M lung; 26.2% in the test with HOP-62 NSCLC; 9.51% (active) in the test with NCI-H460 lung; 30.7% with NCI-H522 lung. Moreover, the growth in the test on A549/ATCC NSCLC is 6.93% (active); in the test with 786-0 renal, -26% (active); with COLO 205 colon it was 12.7%.
Regarding `O=[N+]([O-])c1ccc(Cl)c(S(=O)(=O)O)c1`, the growth with NCI-H23 lung is 103%; in the test with NCI-H226 lung, 109%; in the test on NCI-H322M lung, 136%; in the test with HOP-62 NSCLC, 103%; in the test with NCI-H460 lung it was 108%; with A549/ATCC NSCLC, 102%. Further, the growth in the test with 786-0 renal was 110%; with COLO 205 colon, 118%.
Take `C=CC(=O)OCCCCCCCC`: the growth in the test with NCI-H23 lung was 105%; in the test on NCI-H226 lung it was 98.9%; with NCI-H322M lung, 117%; with HOP-62 NSCLC, 98.4%; in the test with NCI-H460 lung, 102%; with A549/ATCC NSCLC it was 99.8%. In addition, the growth with 786-0 renal is 104%; in the test on COLO 205 colon it was 107%.
In the case of `CCCCC(O)c1ccccc1` (stereo not given), the growth was 96.5% with NCI-H23 lung; 97.2% in the test on NCI-H226 lung; 101% in the test with NCI-H322M lung; 110% with HOP-62 NSCLC; 105% in the test with NCI-H460 lung; 108% in the test with NCI-H522 lung. Moreover, the values for the growth in the test on A549/ATCC NSCLC, in the test on 786-0 renal and in the test with COLO 205 colon were 100%, 104% and 105%, respectively.
Consider `NCCC(=O)c1ccc(Cl)cc1`, for which the growth in the test with NCI-H23 lung is 99.8%; in the test on NCI-H226 lung, 112%; with NCI-H322M lung, 102%; with HOP-62 NSCLC, 91%; in the test with NCI-H460 lung, 107%; in the test with NCI-H522 lung, 100%. Besides, the growth is 111% with A549/ATCC NSCLC, 105% with 786-0 renal and 106% in the test on COLO 205 colon.
In the case of `NC(N)=Nc1cc2ccccc2c2ccccc12`, the growth in the test with NCI-H23 lung was 86.7%; in the test on NCI-H226 lung it was 89.5%; with NCI-H322M lung it was 98.7%; in the test with HOP-62 NSCLC, 101%; in the test with NCI-H460 lung, 86.8%; in the test on NCI-H522 lung, -49.2% (active). The figures for the growth with A549/ATCC NSCLC, with 786-0 renal and in the test with COLO 205 colon were 27.8%, 90.6% and 44.9%, respectively.
Regarding `O=C(NCc1ccco1)Nc1c(Cl)cc(Cl)cc1Cl`, the growth is 104% with NCI-H23 lung; 99.6% with NCI-H226 lung; 106% in the test with NCI-H322M lung; 97.3% in the test with HOP-62 NSCLC; 103% in the test with NCI-H460 lung; 102% in the test on A549/ATCC NSCLC. Besides, the growth was 97.2% in the test on 786-0 renal and 107% in the test on COLO 205 colon.
On to `CCCCC1C(=O)N(c2ccccc2)N(c2ccccc2)C1=O`, for which the growth with NCI-H23 lung is 109%; in the test on NCI-H226 lung, 95.8%; in the test with NCI-H322M lung, 99.9%; in the test with HOP-62 NSCLC it was 99.3%; in the test on NCI-H460 lung, 114%; in the test on NCI-H522 lung, 102%. Also, the growth with A549/ATCC NSCLC was 106%; in the test with 786-0 renal, 98.5%; with COLO 205 colon, 106%.

Source of the values: PubChem BioAssay (NCI).
